WRN inhibitor: inhibitors of human WRN helicase; Q14191; 360,000 tested, 0.46% active; Potency, µM (series often up to 114 µM), hits mostly inhibitors; WRN helicase unwinding, fluorescent forked duplex, kinetic; note: nearly all actives have a fitted effect of over 55% in size
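WRN at 20 nM final preincubated with compound 15 min at room temperature; reaction started with 100 nM fluorophore/quencher forked duplex oligonucleotide and 2 mM ATP final. Unwinding followed kinetically by red fluorescence (ex 525, em 598 nm).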
POLI inh: blocks human DNA polymerase iota activity | Pol iota fluorescent replication assay, 10 min | Potency, µM (top dose mostly 115 µM), actives largely listed as inhibitors | 390,000 tested, 1% active | AID 588590
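Fluorescent replication assay read twice, at 0 min and 10 min after adding 50 nM (final) substrate. Enzyme (10 nM) and compounds were first incubated 15 min at room temperature; enzyme-free buffer wells were negative controls.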
POLH inh: blocks human DNA polymerase eta activity; Q9Y253; recombinant Pol eta, fluorescent DNA replication assay; Potency, µM (titrated, usually from 114 µM), actives largely listed as inhibitors; 390,000 tested, 1.2% active; AID 588591
Target sequence (Q9Y253 whole entry, looked up): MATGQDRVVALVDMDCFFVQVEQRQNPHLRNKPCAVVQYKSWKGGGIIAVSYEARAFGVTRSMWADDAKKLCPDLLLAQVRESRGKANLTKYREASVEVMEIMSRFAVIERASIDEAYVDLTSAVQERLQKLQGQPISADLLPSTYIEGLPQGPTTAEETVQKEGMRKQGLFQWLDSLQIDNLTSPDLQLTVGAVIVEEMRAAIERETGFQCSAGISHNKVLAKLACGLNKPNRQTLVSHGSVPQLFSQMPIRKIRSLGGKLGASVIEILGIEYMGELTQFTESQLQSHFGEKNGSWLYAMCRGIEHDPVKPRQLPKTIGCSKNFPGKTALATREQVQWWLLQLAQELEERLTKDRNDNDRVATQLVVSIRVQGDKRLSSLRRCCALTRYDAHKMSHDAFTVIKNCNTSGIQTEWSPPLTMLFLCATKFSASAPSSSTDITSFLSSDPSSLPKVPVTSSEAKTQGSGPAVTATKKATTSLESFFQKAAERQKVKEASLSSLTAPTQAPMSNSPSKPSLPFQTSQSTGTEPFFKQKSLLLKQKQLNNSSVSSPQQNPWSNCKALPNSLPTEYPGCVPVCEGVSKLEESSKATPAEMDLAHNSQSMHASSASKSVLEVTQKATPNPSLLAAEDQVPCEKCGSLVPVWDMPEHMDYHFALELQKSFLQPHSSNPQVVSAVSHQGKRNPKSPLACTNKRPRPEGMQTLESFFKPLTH
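Pol eta at 10 nM preincubated with compounds 15 min at room temperature; reaction started with fluorescent substrate (50 nM final) and read kinetically at 0 and 10 min.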
POLK inh: blocks human DNA polymerase kappa activity | Potency, µM (doses to about 107 µM), actives largely listed as inhibitors | 400,000 tested, 0.53% active | purified Pol kappa, fluorescent DNA synthesis assay, 10 min | Q9UBT6
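Kinetic fluorescence readout at 0 and 10 min followed reaction start with substrate at 50 nM final. Beforehand, enzyme (10 nM Pol kappa) stood 15 min with compound at room temperature; buffer-only wells were negative controls.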
POLB inh: DNA polymerase beta (human) inhibition | 340,000 tested, 1.3% active | Potency, µM (doses to about 114 µM), hits mostly inhibitors | Pol beta primer extension/strand displacement, fluorescence kinetic | AID 485314 | P06746
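Homogeneous kinetic assay of primer extension and strand displacement by 10 nM Pol beta, preincubated 15 min at room temperature with compound before 50 nM substrate (final) was added. Read at 0 and 10 min; four-parameter Hill fit.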
PGK validate: blocks T. brucei phosphoglycerate kinase; shares compounds with POLK inh; TbPGK coupled GAPDH assay, Kinase-Glo luminescence; Potency, µM (highest dose often 57.5 µM), usual class: inhibitors; AID 686980; 500 tested, 79% active; note: nearly all actives have a fitted effect of over 65% in size
POLI cherry-pick: Confirm cherry-picked inhibitors of human polymerase iota; 1,500 tested, 77% active; Potency, µM, most hits filed as inhibitors; AID 720496; Pol iota primer extension, TAMRA/BHQ fluorescence; shares compounds with POLK inh
Numbers stand for hits; . = inactive; ? = inconclusive; / = no result shown; [ ] = another dose, or the depositor's remark. An excerpt weighted towards active compounds, which were near 2.3% of everything screened. Calls come from the whole dose curve; as a rule, active = well fitted curve in the direction sought with a large enough effect; inconclusive = small, poorly fitted or top-dose-only effect, or another doubt; inactive = no such curve, though single readings can be large; an effect the other way counts as inactive or inconclusive.

SMILES | WRN inhibitor | POLI inh | POLH inh | POLK inh | POLB inh | PGK validate | others
CC(C)C(=O)N/N=C/c1ccc(OCc2ccccc2)cc1 | . | . | . | . | . | /
N/C(=N\OC(=O)c1ccccc1Cl)c1ccccn1 | . | . | . | . | . | 16µM
COc1cccc(Cn2c(=O)c(-c3cc(F)cc(F)c3)nc3cnc(N4CCNCC4)nc32)c1 | / | / | / | . | / | /
O=C(Cc1ccc(Oc2ccccc2)cc1)NO | / | . | / | . | / | /
COc1ccc(-n2nc(C(=O)Nc3ccc(OC)c(OC)c3)c3c4ccccc4n(C)c3c2=O)cc1 | .[11.6 µM] | ? | ? | . | . | / | POLI cherry-pick=4.7
Cc1ccc(C(=O)O/N=C(\N)c2ccccn2)c(C)c1 | . | . | . | . | . | 7.3µM
CC(C)C[C@H](NC(=O)[C@H](CCCCN)NC(=O)[C@H](CCCNC(=N)N)NC(=O)[C@H](C)NC(=O)[C@H](CO)NC(=O)[C@H](CCCCN)NC(=O)[C@H](CCCNC(=N)N)NC(=O)[C@H](C)NC(=O)CNC(=O)[C@@H](NC(=O)[C@H](Cc1ccccc1)NC(=O)CNC(=O)CNC(=O)[C@@H](N)Cc1ccccc1)[C@@H](C)O)C(=O)N[C@@H](C)C(=O)N[C@@H](CC(N)=O)C(=O)N[C@@H](CCC(N)=O)C(=O)O | / | / | / | . | / | /
N[C@@]1(C(=O)O)CO[C@H]2[C@H](C(=O)O)[C@H]21 | / | / | / | . | / | /
COc1ccc(NC(=O)/C(C#N)=C/c2ccc(Br)o2)cc1 | ? | 22µM | ? | 79µM | 10µM | / | POLI cherry-pick=?
NC(=S)n1[nH]c(-c2ccc([N+](=O)[O-])cc2)c(N=Nc2ccc(O)cc2)c1=O | . | ? | ? | ? | . | /
CCCS(=O)(=O)c1cnc(C2COc3ccccc3O2)nc1N (centres undefined) | . | . | . | . | . | 18.3µM
O=C(O)c1ccc2c(c1)[C@@H]1C=CC[C@@H]1[C@H](c1ccccn1)N2 | 35µM | 3.5µM | 6.3µM | 10µM | / | 16µM
O=C(COc1ccccc1)Nc1nc(-c2cccnc2)cs1 | . | . | ? | . | / | /
COC(=O)C1C(c2ccccc2)C(C(=O)OCc2ccco2)C1c1ccccc1 (centres undefined) | . | . | . | . | . | /
CCCN1CNc2c(c(=O)[nH]c(=S)n2CCc2c(C)cccc2C)C1 | / | . | / | . | / | /
Cc1ccc(-c2cc(C(=O)Nc3ccc(S(=O)(=O)N4CC(C)OC(C)C4)cc3)[nH]n2)c(O)c1 (centres undefined) | ? | 40µM | . | ? | 18µM | / | POLI cherry-pick=75
COCCn1c(C)cc(C2=NNC(=NC3CC3)SC2)c1C | . | . | . | . | . | 16µM
O=C(/C=C/c1ccccc1)NCc1ccc2c(c1)OCO2 | . | . | . | . | . | /
CNCc1ccccc1Sc1ccc(O)c(O)c1 | ? | 28µM | . | 79µM | ? | / | POLI cherry-pick=75
Cc1ccccc1C(=O)O/N=C(\N)c1ccccc1 | . | . | . | . | . | 14.6µM
COc1ccc(OC)c(-c2c3cc(O)c(=O)cc-3oc3cc(O)c(O)cc23)c1 | 79.4µM | ? | / | ? | 44.7µM | 0.366µM
O=C(O)CCCN1C(=O)/C(=C/c2ccc(-c3nc4ccccc4s3)o2)SC1=S | ? | ? | 3.2µM | 50µM | 13µM | ?
O=C(Cc1cccc2ccccc12)NO | / | . | / | . | / | /
CCCn1c2ccccc2c2cnn(CC(=O)NCCCN(Cc3ccccc3)C(C)C)c(=O)c21 | / | . | . | . | . | /
Cc1nnc(NC(=O)C2CCN(S(=O)(=O)c3cc([N+](=O)[O-])ccc3Cl)CC2)o1 | . | . | . | . | / | /
SMILES | WRN inhibitor | POLI inh | POLH inh | POLK inh | POLB inh | PGK validate | others
N/C(=N\OC(=O)c1ccc(Cl)cc1)c1ccccn1 | . | . | . | . | . | 15µM
c1cncc(-c2nc(-c3ccc4c(c3)OCCO4)cs2)c1 | . | . | . | . | . | /
Cc1ccc2nc(-c3ccccc3)cn2c1 | . | . | . | . | . | 12µM
O=C(Nc1ccc(S(=O)(=O)Nc2nccs2)cc1)c1cccc(F)c1 | . | . | . | . | . | /
O=S(=O)(Cc1cc(NCc2ccccc2)nc(-c2ccccn2)n1)c1ccccc1 | . | . | . | . | . | /
O=C(CN1C(=O)/C(=C2\SC(=S)N(CCS(=O)(=O)O)C2=O)c2ccccc21)Nc1cccc(Br)c1 | 89µM | ? | ? | ? | ? | 15µM
Cc1cc(C)c(S(=O)(=O)NCC(c2cccs2)S(=O)(=O)c2ccccc2)c(C)c1 (centres undefined) | / | . | . | . | . | /
COc1ccccc1OCCn1c(C(C)Oc2ccccc2)nc2ccccc21 (centres undefined) | / | . | ? | ? | . | /
O=C(Nc1ccccn1)c1cc2ccccc2o1 | . | . | . | . | . | 16µM
c1ccc(-c2cn3c(n2)-c2ccccc2C3)cc1 | . | . | ? | . | . | 14.6µM
COc1ccc(-n2nnnc2SCC(=O)NC2CCS(=O)(=O)C2)cc1 (centres undefined) | . | . | . | . | / | /
Oc1ccc(CCNc2c3ccccc3nc3ccccc23)cc1O | 50.1µM | 39.8µM | ? | ? | 7.08µM | / | POLI cherry-pick=75.2
O=C(C[n+]1cccc2cc(Cl)ccc21)c1cccc([N+](=O)[O-])c1 | / | . | / | . | / | /
C=CCn1c(SCC(=O)Nc2ccc(-c3nc4ccc(C)cc4s3)cc2)nnc1-c1ccncc1 | . | . | . | . | ? | /
CC1CCCC(C)N1S(=O)(=O)c1ccc(Cl)cc1 (centres undefined) | . | . | . | . | . | /
C=C(C)C(=O)Nc1cccc(C2=NOC3(C2)C[C@@H](C(N)=O)N(C(=O)c2cc([N+](=O)[O-])cc([N+](=O)[O-])c2)C3)c1 (some centres undefined) | . | ? | 20µM | ? | 14.1µM | ?
COc1cc(Cl)c(C)cc1NC(=O)COC(=O)CCc1nc2ccccc2c(=O)[nH]1 | ? | ? | . | . | / | /
CC(=O)O[C@@H]1CC[C@@]2(C)[C@H](C1)[C@H](OC(C)=O)C[C@@H]1[C@@H]2C[C@H]2[C@@H]3CN4C[C@H](C)CC[C@H]4[C@H](C)[C@H]3CC[C@@]12O | / | / | / | . | / | /
COc1ccc(Cn2c(-c3ccccc3)nc3c(c(=O)c4ccccc4n3C)c2=O)cc1 | ? | . | ? | . | . | / | POLI cherry-pick=42.3
Cc1ccc(-c2nnc(Nc3cccc(O)c3)c3ccccc23)cc1S(=O)(=O)NCCO | . | . | ? | . | . | /
O=c1cc2oc3cc(O)c(O)cc3c(-c3ccccc3O)c-2cc1O | . | . | ? | 4.47µM | 39.8µM | 1.16µM
CCOc1ccc(-c2ccc(SC)nn2)cc1 | . | . | . | . | . | 8.19µM
Oc1cccc(/C=N/N2CCCCC2)c1O | . | ? | . | . | ? | /
CCN1CCN(Cc2ccc(NC(=O)c3ccc(C)c(NC(=O)N4CCNC4=O)c3)cc2C(F)(F)F)CC1 | . | ? | ? | . | . | 25.9µM
Clc1cccc[n+]1CCCCCC[n+]1ccccc1Cl | / | . | / | . | / | /
CC(C)OC(=O)c1c(NC(=O)C2CC=CCC2C(=O)O)sc2c1CCCCC2 (centres undefined) | . | . | ? | . | ? | /
c1ccc(C2=NNC(=NC3CC3)SC2)cc1 | . | ? | . | . | . | 16µM
O=C(COc1ccccc1C(=O)Nc1ccccc1)Nc1cccc(Cl)c1 | / | . | / | . | / | /
COc1cc(C(c2c(C)[nH][nH]c2=O)c2c(C)[nH][nH]c2=O)cc(Cl)c1O | . | . | . | . | . | /

Assay outcomes: PubChem BioAssay, National Center for Advancing Translational Sciences (NCATS)
